This passage reports binding signal results from publication PMC9911399, “Two distinct binding modes provide the RNA-binding protein RbFox with extraordinary sequence specificity”.

Sequences and labels used below:
B1: GGUCGGG (DNA:RNA)
RNA: GGGAGACCGGAAUUCAGAUUGUCCGGUCGGGUUAAAUCCCGUCGUAGCCACCA
DNA 1: CAATCTGAATTCCGGTCTCCC
DNA 2: TGGTGGCTACGACGGGATT
B2: GGGACGG (DNA:RNA)
RNA: B1 RNA with U27G, C28A, G29C
DNA 1: CAATCTGAATTCCGGTCTCCC
DNA 2: TGGTGGCTACGACGGGATT
B3: GGUUUGU (DNA:RNA)
RNA: B1 RNA with C28U, G29U, G31U
DNA 1: CAATCTGAATTCCGGTCTCCC
DNA 2: TGGTGGCTACGACGGGATT
B4: CGGUUUG (DNA:RNA)
RNA: B1 RNA with G25C, U27G, C28U, G29U, G30U
DNA 1: CAATCTGAATTCCGGTCTCCC
DNA 2: TGGTGGCTACGACGGGATT
B5: GGUUUUG (DNA:RNA)
RNA: B1 RNA with C28U, G29U, G30U
DNA 1: CAATCTGAATTCCGGTCTCCC
DNA 2: TGGTGGCTACGACGGGATT
B6: GUCCGGU (DNA:RNA)
RNA: B1 RNA with G26U, U27C, G31U
DNA 1: CAATCTGAATTCCGGTCTCCC
DNA 2: TGGTGGCTACGACGGGATT
B7: GGUUUGG (DNA:RNA)
RNA: B1 RNA with C28U, G29U
DNA 1: CAATCTGAATTCCGGTCTCCC
DNA 2: TGGTGGCTACGACGGGATT
B8: GGUUUUU (DNA:RNA)
RNA: B1 RNA with C28U, G29U, G30U, G31U
DNA 1: CAATCTGAATTCCGGTCTCCC
DNA 2: TGGTGGCTACGACGGGATT
B9: UACCCGA (DNA:RNA)
RNA: B1 RNA with G25U, G26A, U27C, G29C, G31A
DNA 1: CAATCTGAATTCCGGTCTCCC
DNA 2: TGGTGGCTACGACGGGATT
B10: GGUCCCA (DNA:RNA)
RNA: B1 RNA with G29C, G30C, G31A
DNA 1: CAATCTGAATTCCGGTCTCCC
DNA 2: TGGTGGCTACGACGGGATT
B11: GGAGCAG (DNA:RNA)
RNA: B1 RNA with U27A, C28G, G29C, G30A
DNA 1: CAATCTGAATTCCGGTCTCCC
DNA 2: TGGTGGCTACGACGGGATT
B12: GAAAUGC (DNA:RNA)
RNA: B1 RNA with G26A, U27A, C28A, G29U, G31C
DNA 1: CAATCTGAATTCCGGTCTCCC
DNA 2: TGGTGGCTACGACGGGATT
B13: UUAAUGC (DNA:RNA)
RNA: B1 RNA with G25U, G26U, U27A, C28A, G29U, G31C
DNA 1: CAATCTGAATTCCGGTCTCCC
DNA 2: TGGTGGCTACGACGGGATT
B14: GAUGCUU (DNA:RNA)
RNA: B1 RNA with G26A, C28G, G29C, G30U, G31U
DNA 1: CAATCTGAATTCCGGTCTCCC
DNA 2: TGGTGGCTACGACGGGATT
B15: GAAUUGC (DNA:RNA)
RNA: B1 RNA with G26A, U27A, C28U, G29U, G31C
DNA 1: CAATCTGAATTCCGGTCTCCC
DNA 2: TGGTGGCTACGACGGGATT
B16: UAAAUGC (DNA:RNA)
RNA: B1 RNA with G25U, G26A, U27A, C28A, G29U, G31C
DNA 1: CAATCTGAATTCCGGTCTCCC
DNA 2: TGGTGGCTACGACGGGATT
B17: GCAAUGC (DNA:RNA)
RNA: B1 RNA with G26C, U27A, C28A, G29U, G31C
DNA 1: CAATCTGAATTCCGGTCTCCC
DNA 2: TGGTGGCTACGACGGGATT
B18: CGAAUGC (DNA:RNA)
RNA: B1 RNA with G25C, U27A, C28A, G29U, G31C
DNA 1: CAATCTGAATTCCGGTCTCCC
DNA 2: TGGTGGCTACGACGGGATT
B19: GGAAUGC (DNA:RNA)
RNA: B1 RNA with U27A, C28A, G29U, G31C
DNA 1: CAATCTGAATTCCGGTCTCCC
DNA 2: TGGTGGCTACGACGGGATT
B20: GAAUGCU (DNA:RNA)
RNA: B1 RNA with G26A, U27A, C28U, G30C, G31U
DNA 1: CAATCTGAATTCCGGTCTCCC
DNA 2: TGGTGGCTACGACGGGATT
B21: UGAAUGC (DNA:RNA)
RNA: B1 RNA with G25U, U27A, C28A, G29U, G31C
DNA 1: CAATCTGAATTCCGGTCTCCC
DNA 2: TGGTGGCTACGACGGGATT
B22: GUAAUGC (DNA:RNA)
RNA: B1 RNA with G26U, U27A, C28A, G29U, G31C
DNA 1: CAATCTGAATTCCGGTCTCCC
DNA 2: TGGTGGCTACGACGGGATT
B23: GAUUGCU (DNA:RNA)
RNA: B1 RNA with G26A, C28U, G30C, G31U
DNA 1: CAATCTGAATTCCGGTCTCCC
DNA 2: TGGTGGCTACGACGGGATT
B24: AUGCCGC (DNA:RNA)
RNA: B1 RNA with G25A, G26U, U27G, G29C, G31C
DNA 1: CAATCTGAATTCCGGTCTCCC
DNA 2: TGGTGGCTACGACGGGATT
B25: ACACGGC (DNA:RNA)
RNA: B1 RNA with G25A, G26C, U27A, G31C
DNA 1: CAATCTGAATTCCGGTCTCCC
DNA 2: TGGTGGCTACGACGGGATT
B26: UUUUCCC (DNA:RNA)
RNA: B1 RNA with G25U, G26U, C28U, G29C, G30C, G31C
DNA 1: CAATCTGAATTCCGGTCTCCC
DNA 2: TGGTGGCTACGACGGGATT
B27: GGGACUG (DNA:RNA)
RNA: B1 RNA with U27G, C28A, G29C, G30U
DNA 1: CAATCTGAATTCCGGTCTCCC
DNA 2: TGGTGGCTACGACGGGATT
B28: UCCAGUU (DNA:RNA)
RNA: B1 RNA with G25U, G26C, U27C, C28A, G30U, G31U
DNA 1: CAATCTGAATTCCGGTCTCCC
DNA 2: TGGTGGCTACGACGGGATT
B29: CGAUCAG (DNA:RNA)
RNA: B1 RNA with G25C, U27A, C28U, G29C, G30A
DNA 1: CAATCTGAATTCCGGTCTCCC
DNA 2: TGGTGGCTACGACGGGATT
B30: AUUGUAA (DNA:RNA)
RNA: B1 RNA with G25A, G26U, C28G, G29U, G30A, G31A
DNA 1: CAATCTGAATTCCGGTCTCCC
DNA 2: TGGTGGCTACGACGGGATT
B31: UUUGUUC (DNA:RNA)
RNA: B1 RNA with G25U, G26U, C28G, G29U, G30U, G31C
DNA 1: CAATCTGAATTCCGGTCTCCC
DNA 2: TGGTGGCTACGACGGGATT

Where a chain is given by its changes, count along the chain named. The full ranking holds about 16,000 sequences; the median of “ka relative to ugcaugu” is about 0.096, and the highest 2% start at about 0.35. The sample as a whole holds a higher share of the highest values than the screen did.

The target of this assay is T1, RBFOX1 RRM RbFoxmut (Fox-RRM*) (Homo sapiens, UniProt Q9NWB1 109-208, R118D;E147R;N151S;E152T).
T1 sequence: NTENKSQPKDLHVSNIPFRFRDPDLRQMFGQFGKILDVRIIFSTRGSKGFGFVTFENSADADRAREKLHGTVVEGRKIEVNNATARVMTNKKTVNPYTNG
In words: EMSA; HiTS-Eq, 1 nM pool, 10 min; buffer printed only for the single-RNA assays: 10 mM Tris pH 7.5, 150 mM NaCl, 3.4 mM EDTA, 0.001% NP-40, 30 C. The following applies: tags: His6 N-terminal (pET28a); label: 5' 32P. In a few lines: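 These values rest on relative association constants, computed from read-count changes of each RNA species versus the control reaction and normalised to the cognate motif. Reads came from free RNA recovered by 8% native PAGE after purified RbFox RRM (wild type or mutant) at increasing concentrations was equilibrated for 10 min in 50 µL with 1 nM of a 5′-radiolabelled pool with 7 randomized nucleotides and DNA-annealed flanks.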
(A gel shift assay detects complexes by their altered migration in electrophoresis.)
B1: the binding signal is 0.0602 KA relative to UGCAUGU. As for B2, the binding signal was 0.0996 KA relative to UGCAUGU.

Consider B3, for which the binding signal is 0.366 KA relative to UGCAUGU.

As for B4, the binding signal was 0.633 KA relative to UGCAUGU. With B5, the binding signal was 0.191 KA relative to UGCAUGU. In the case of B6, the binding signal is 0.132 KA relative to UGCAUGU. For B7, the binding signal is 0.277 KA relative to UGCAUGU. The same measure for B8: 0.056 KA relative to UGCAUGU; for B9: 0.066 KA relative to UGCAUGU. For B10, the binding signal was 0.0504 KA relative to UGCAUGU.

Consider B11, for which the binding signal was 0.0829 KA relative to UGCAUGU. Consider B12, for which the binding signal was 0.072 KA relative to UGCAUGU. Take B13: the binding signal was 0.118 KA relative to UGCAUGU. Consider B14, for which the binding signal is 0.0831 KA relative to UGCAUGU. For the molecule B15, the binding signal is 0.119 KA relative to UGCAUGU. The same measure for B16: 0.0677 KA relative to UGCAUGU; for B17: 0.0545 KA relative to UGCAUGU; for B18: 0.856 KA relative to UGCAUGU.

For the molecule B19, the binding signal was 0.686 KA relative to UGCAUGU. As for B20, the binding signal is 0.634 KA relative to UGCAUGU.

Regarding B21, the binding signal was 0.485 KA relative to UGCAUGU. In the case of B22 it was 0.127 KA relative to UGCAUGU; in that of B23, 0.141 KA relative to UGCAUGU. As for B24, the binding signal was 0.11 KA relative to UGCAUGU.

Turning to B25, the binding signal was 0.115 KA relative to UGCAUGU. The same measure for B26: 0.0312 KA relative to UGCAUGU; for B27: 0.266 KA relative to UGCAUGU; for B28: 0.0717 KA relative to UGCAUGU. In the case of B29 it was 0.0789 KA relative to UGCAUGU; in that of B30, 0.154 KA relative to UGCAUGU.

With B31, the binding signal is 0.0935 KA relative to UGCAUGU.
